Structures can show the parent of a compound that is named as a salt. Unmarked numbers belong to inactive results. How the calls were made is not given here. Residues, ends and D or L forms follow the SMILES beside them. *: point of attachment. Tfa = O=C(C(F)(F)F)*
The compounds below were run on Aerobactin synthetase IucA (Klebsiella pneumoniae hvKP1) (assay: IucA enzyme inhibition, primary screen, biochemical, Spectrum library (AID 1346200;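 further: 100% = wells without compound and 0% = wells lacking enzyme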)). Settings: malachite green pyrophosphate, A620, at 8 µM, active compounds read low.

SMILES | activity remaining
C[C@@H]1CC2C3CCC4=CC(=O)C=C[C@]4(C)[C@@]3(F)[C@@H](O)C[C@]2(C)[C@@]1(O)C(=O)CO (stereo not given in full) | 119%
NCC1CCCCC1CC(=O)O (stereo not given) | 98.9%
CC(=O)O[C@@H]1CC2C(C)(CC[C@H](O)C2(C)C)C2CC[C@]3(C)C(=CC(=O)O[C@H]3c3ccoc3)C21C (stereo not given in full) | 95.5%
Oc1ccc(Cl)c2cccnc12 | 121%
CC(=O)O[C@H]1CC[C@@]2(C)C(CC[C@]3(C)C2CC=C2C4CC(C)(C)CC[C@]4(C)CC[C@]23C)C1(C)C (stereo not given in full) | 102%
OCCOCCN1CCN(C2=Nc3ccccc3Sc3ccccc32)CC1 | 105%
C[N+](C)(C)CC(O)CC(=O)O (stereo not given) | 99.1%
Cc1cc(C2CCCCC2)n(O)c(=O)c1 | 95.7%
COC(=O)[C@@H]1C(O)CC[C@H]2CN3CCc4c([nH]c5ccccc45)[C@@H]3C[C@@H]21 (stereo not given in full) | 96.8%
COc1cc2c3cc1Oc1cc(ccc1O)C[C@@H]1c4c(cc(OC)c(O)c4Oc4ccc(cc4)C[C@@H]3N(C)CC2)CC[N+]1(C)C | 99.6%
CCN(CC)CCNC(=O)c1cc(Br)c(N)cc1OC | 109%
C[C@@H]1CC[C@@]23CCC4(C)[C@@](C=CC5[C@@]6(C)CC[C@H](O)C(C)(C)C6CC[C@]54C)(OC2=O)C3[C@H]1C (stereo not given in full) | 99.4%
Cc1cc(OC(=O)c2c(C)cc(O)cc2O)cc(O)c1C(=O)O | 115%
CC(=O)N1CCN(c2ccc(OCC3CO[C@](Cn4ccnc4)(c4ccc(Cl)cc4Cl)O3)cc2)CC1 (stereo not given in full) | 97%
CC(=O)O[C@@H]1CC2C(C)(C)[C@H](O)C[C@H](O)[C@]2(C)C2CC[C@@]3(C)C(=CC(=O)O[C@H]3c3ccoc3)[C@@]21C (stereo not given in full) | 102%
COc1cc(C(=O)N2CCOCC2)cc(OC)c1OC | 111%
CC(=O)[C@H]1CCC2C3CC=C4C[C@@H](OC(=O)CCC(=O)O)CC[C@]4(C)C3CC[C@@]21C (stereo not given in full) | 117%
C[C@@H]1O[C@@H](OC[C@H]2OC(Oc3c(-c4ccc(OCCO)c(OCCO)c4)oc4cc(OCCO)cc(O)c4c3=O)[C@H](O)[C@@H](O)[C@@H]2O)[C@H](O)[C@H](O)[C@H]1O (stereo not given in full) | 121%

SMILES | activity remaining
CS(=O)(=O)OCCCCOS(C)(=O)=O | 79.2%
CC(=O)Oc1ccc2c(c1)CCC1C2CC[C@@]2(C)C1C[C@@H](OC(C)=O)[C@@H]2OC(C)=O (stereo not given in full) | 97.3%
COc1ccc2c(c1)O[C@@H]1COc3cc(OC)c(OC)cc3[C@@H]1C2=O | 111%
N[C@@H]1[C@@H](O)[C@H](O)[C@@H](CO)O[C@H]1O | 80.8%
CCCC(=O)Nc1ccc(OCC(O)CNC(C)C)c(C(C)=O)c1 (stereo not given) | 120%
O=C1C=CC(=C(c2ccc(O)cc2)c2ccc(O)cc2)C=C1 | 105%
COc1ccc([C@@H](C)C(=O)c2ccc(O)cc2O)cc1 | 118%
O=C(O)c1cc(O)c(O)c(O)c1 | 117%
CC(C)C(NC(=O)C(Cc1ccc(O)cc1)NC(=O)C(NC(=O)C(F)(F)F)C(C)C)C(=O)O (stereo not drawn) (Tfa-Val-Tyr-Val-OH; configuration not given here) | 105%
COC(=O)/C(=C1\OC(=O)C(c2ccccc2)C1=O)c1ccccc1 (stereo not given) | 106%
CC(CCC(=O)O)[C@H]1CCC2C3CC[C@@H]4CCCC[C@]4(C)C3CC[C@@]21C (stereo not given in full) | 108%
CC(=O)c1c(O)c(C)c(O)c2c1OC1=CC(=O)C(C(C)=O)C(=O)C12C (stereo not given) | 94.6%
C=CCCCCCCCCCCCC(O)CC(O)COC(C)=O (stereo not given) (tested in a mixture with another compound) | 81.7%
CCC(C)C(=O)OC1[C@@H]2CC3=C4CC(=O)O[C@@H](c5ccoc5)[C@]4(C)CCC3C(C)(C2=O)[C@@H](CC(=O)OC)C1(C)C (stereo not given in full) | 125%
C/C=C(\C)C(=O)O[C@@H]1c2c(ccc3ccc(=O)oc23)OC(C)(C)[C@@H]1OC(C)=O | 87%
CC(=O)OCC(=O)[C@@]12OC(C)(C)O[C@@H]1CC1C3C[C@H](F)C4=CC(=O)C=C[C@]4(C)[C@@]3(F)[C@@H](O)C[C@@]12C (stereo not given in full) | 100%
CC(=O)OCC(=O)[C@@]12OC3(CCCC3)O[C@@H]1CC1C3CCC4=CC(=O)C=C[C@]4(C)[C@@]3(F)[C@@H](O)C[C@@]12C (stereo not given in full) | 90.4%

Source: PubChem BioAssay
